The text below walks through data of ChEMBL document CHEMBL2218924, “A broad activity screen in support of a chemogenomic map for kinase signalling research and drug discovery” (Biochem J, 2013).

Assay [1] has as its target T1, Ephrin type-B receptor 1 (Homo sapiens) (UniProt P54762).
T1 sequence (whole entry): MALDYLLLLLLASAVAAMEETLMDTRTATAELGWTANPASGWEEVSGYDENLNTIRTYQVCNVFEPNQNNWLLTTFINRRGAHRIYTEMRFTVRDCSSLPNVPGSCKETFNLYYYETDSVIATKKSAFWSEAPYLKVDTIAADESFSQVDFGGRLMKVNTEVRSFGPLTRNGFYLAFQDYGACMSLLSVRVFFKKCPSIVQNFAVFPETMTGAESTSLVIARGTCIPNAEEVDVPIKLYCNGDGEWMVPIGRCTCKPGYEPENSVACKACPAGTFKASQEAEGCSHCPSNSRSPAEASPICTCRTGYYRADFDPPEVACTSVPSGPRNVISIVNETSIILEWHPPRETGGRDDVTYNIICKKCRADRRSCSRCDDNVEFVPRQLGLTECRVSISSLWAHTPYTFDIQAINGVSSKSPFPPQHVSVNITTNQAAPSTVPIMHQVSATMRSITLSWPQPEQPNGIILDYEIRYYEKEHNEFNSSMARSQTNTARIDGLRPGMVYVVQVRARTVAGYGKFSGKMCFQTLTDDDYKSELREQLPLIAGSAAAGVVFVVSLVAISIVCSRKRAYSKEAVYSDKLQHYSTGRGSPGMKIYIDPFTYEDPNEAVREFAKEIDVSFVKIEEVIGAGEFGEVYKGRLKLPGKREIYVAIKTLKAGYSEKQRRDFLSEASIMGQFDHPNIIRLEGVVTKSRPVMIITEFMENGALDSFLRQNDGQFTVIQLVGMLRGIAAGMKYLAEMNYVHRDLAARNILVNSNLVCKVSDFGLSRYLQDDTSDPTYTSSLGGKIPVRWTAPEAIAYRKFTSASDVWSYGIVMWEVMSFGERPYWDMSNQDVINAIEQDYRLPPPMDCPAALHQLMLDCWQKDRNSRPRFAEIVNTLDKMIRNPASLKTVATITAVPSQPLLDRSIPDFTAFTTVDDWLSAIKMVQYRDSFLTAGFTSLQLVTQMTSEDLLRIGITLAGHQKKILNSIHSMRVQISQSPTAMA
The conditions noted are these: at 10 µM.

The target of assay [2] is T2, Ephrin type-B receptor 2 (Homo sapiens) (UniProt P29323).
T2 sequence (whole entry): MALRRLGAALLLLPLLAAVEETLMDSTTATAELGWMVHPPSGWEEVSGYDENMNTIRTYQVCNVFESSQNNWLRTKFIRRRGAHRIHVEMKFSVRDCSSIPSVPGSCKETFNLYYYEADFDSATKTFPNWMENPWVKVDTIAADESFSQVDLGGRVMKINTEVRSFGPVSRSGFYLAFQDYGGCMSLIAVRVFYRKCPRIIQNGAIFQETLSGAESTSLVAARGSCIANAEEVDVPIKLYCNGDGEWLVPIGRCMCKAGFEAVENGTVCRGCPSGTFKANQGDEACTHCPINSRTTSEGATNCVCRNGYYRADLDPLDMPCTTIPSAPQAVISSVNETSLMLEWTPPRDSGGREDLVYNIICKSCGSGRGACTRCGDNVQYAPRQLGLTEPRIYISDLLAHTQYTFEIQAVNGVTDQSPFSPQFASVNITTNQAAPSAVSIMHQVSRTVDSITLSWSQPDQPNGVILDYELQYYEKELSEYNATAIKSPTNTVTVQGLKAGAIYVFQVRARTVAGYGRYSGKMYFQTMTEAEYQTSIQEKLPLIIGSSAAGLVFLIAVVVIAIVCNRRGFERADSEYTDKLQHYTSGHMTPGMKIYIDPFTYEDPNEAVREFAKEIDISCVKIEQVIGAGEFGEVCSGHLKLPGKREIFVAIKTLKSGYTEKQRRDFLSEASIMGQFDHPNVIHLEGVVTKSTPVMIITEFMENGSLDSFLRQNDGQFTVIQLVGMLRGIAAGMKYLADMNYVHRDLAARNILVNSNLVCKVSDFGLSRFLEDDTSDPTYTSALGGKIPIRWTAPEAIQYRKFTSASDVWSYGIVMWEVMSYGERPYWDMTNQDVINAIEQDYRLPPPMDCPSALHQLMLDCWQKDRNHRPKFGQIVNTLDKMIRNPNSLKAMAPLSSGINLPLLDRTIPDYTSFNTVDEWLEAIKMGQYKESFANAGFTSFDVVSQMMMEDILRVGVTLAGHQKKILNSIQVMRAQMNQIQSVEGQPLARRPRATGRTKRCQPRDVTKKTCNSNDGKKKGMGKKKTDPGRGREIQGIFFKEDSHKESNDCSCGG
To be noted: at 1 µM.

In assay [3] the target is T2, Ephrin type-B receptor 2 (Homo sapiens). To be noted: at 10 µM.
In assay [4] the target is T3, Ephrin type-B receptor 3 (Homo sapiens) (UniProt P54753).
T3 sequence (whole entry): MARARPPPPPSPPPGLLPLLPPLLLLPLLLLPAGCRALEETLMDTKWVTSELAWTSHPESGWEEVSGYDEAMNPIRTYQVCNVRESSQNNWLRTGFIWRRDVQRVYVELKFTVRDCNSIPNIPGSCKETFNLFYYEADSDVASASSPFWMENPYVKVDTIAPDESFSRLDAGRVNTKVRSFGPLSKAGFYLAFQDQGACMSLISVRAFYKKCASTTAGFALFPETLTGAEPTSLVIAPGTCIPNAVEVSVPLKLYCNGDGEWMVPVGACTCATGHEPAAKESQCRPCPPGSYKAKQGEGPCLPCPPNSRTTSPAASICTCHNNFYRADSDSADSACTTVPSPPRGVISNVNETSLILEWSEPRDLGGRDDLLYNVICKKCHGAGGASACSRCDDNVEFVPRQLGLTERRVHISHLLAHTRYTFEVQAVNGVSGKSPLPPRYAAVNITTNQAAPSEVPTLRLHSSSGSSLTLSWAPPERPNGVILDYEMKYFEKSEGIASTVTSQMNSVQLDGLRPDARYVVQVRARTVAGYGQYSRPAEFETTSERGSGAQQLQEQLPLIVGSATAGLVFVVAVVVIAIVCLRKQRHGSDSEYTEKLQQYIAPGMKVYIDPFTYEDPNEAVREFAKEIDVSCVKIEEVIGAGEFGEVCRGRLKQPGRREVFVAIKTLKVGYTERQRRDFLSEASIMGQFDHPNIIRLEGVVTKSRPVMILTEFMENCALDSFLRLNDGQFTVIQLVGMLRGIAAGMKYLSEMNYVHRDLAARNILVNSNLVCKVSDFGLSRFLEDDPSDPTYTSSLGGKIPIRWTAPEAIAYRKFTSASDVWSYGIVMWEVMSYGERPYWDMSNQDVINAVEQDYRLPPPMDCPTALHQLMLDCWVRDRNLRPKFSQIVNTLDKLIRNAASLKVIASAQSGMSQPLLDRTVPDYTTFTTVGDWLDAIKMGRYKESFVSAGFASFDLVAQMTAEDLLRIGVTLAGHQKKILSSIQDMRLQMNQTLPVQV
The conditions noted are these: at 1 µM.

Assay [5] deals with T3, Ephrin type-B receptor 3 (Homo sapiens). To be noted: at 10 µM.
In assay [6] the target is T4, Ephrin type-B receptor 4 (Homo sapiens) (UniProt P54760).
T4 sequence (whole entry): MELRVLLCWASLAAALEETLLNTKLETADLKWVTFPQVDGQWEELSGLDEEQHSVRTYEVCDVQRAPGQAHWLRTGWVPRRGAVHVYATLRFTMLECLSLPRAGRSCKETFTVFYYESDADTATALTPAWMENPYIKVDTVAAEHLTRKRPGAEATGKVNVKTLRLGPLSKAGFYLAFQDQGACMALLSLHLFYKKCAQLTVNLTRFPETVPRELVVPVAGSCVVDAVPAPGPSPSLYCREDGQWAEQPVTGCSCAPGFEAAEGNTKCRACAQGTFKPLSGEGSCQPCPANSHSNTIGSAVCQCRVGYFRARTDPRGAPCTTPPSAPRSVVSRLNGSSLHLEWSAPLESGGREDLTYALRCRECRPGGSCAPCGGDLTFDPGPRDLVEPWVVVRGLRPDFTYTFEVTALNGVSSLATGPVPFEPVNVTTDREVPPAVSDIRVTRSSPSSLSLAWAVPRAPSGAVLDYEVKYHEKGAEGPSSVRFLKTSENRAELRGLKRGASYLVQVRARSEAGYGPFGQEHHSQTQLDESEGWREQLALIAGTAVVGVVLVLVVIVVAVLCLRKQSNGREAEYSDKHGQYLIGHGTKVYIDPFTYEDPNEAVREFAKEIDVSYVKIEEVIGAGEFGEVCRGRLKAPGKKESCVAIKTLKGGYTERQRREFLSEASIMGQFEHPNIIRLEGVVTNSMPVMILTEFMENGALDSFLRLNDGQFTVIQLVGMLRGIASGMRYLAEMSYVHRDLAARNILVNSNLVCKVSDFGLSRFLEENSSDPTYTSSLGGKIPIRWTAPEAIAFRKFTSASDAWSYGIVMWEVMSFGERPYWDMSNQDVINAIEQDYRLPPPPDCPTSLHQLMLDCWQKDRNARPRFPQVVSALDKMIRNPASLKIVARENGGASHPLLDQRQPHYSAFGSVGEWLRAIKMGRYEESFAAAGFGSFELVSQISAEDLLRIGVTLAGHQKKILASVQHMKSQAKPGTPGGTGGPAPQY
The conditions noted are these: at 1 µM.

The target in assay [7] is T4, Ephrin type-B receptor 4 (Homo sapiens). To be noted: at 10 µM.
Assay [8] has as its target Receptor tyrosine-protein kinase erbB-4 (Homo sapiens) (UniProt Q15303). The conditions noted are these: at 1 µM.
For assay [9] the target is unchanged. The conditions noted are these: at 10 µM.
In assay [10] the target is Focal adhesion kinase 1 (Homo sapiens) (UniProt Q05397). The conditions noted are these: at 1 µM.
Focal adhesion kinase 1 (Homo sapiens), sequence (Q05397 2-1052 limits assumed): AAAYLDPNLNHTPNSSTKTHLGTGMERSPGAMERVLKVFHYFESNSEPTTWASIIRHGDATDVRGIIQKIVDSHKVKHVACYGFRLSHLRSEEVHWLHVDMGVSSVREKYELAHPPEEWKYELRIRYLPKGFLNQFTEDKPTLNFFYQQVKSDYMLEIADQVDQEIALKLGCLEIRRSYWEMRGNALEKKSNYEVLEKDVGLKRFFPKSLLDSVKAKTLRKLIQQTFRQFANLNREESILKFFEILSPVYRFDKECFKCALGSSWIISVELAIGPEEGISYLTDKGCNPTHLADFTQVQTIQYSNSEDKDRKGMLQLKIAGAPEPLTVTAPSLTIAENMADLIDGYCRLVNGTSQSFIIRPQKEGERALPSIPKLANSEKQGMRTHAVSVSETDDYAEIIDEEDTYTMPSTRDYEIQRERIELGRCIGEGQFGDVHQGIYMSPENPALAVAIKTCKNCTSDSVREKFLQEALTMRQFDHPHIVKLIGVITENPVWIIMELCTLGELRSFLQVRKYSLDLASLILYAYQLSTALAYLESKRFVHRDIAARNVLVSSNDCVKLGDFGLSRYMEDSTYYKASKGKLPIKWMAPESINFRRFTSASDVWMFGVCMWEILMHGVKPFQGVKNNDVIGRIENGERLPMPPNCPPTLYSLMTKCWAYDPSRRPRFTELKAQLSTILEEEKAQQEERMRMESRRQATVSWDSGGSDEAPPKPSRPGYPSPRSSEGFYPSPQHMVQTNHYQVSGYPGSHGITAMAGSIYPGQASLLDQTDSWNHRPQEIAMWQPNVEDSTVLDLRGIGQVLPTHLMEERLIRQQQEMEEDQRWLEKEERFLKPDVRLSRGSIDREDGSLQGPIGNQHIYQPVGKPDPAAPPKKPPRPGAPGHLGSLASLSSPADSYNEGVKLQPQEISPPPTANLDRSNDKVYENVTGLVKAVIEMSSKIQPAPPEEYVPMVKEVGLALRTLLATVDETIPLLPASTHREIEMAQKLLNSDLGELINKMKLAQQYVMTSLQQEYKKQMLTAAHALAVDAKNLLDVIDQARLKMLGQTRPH

Structures are written as SMILES.

Receptor tyrosine-protein kinase erbB-4 (Homo sapiens), sequence (Q15303 whole entry): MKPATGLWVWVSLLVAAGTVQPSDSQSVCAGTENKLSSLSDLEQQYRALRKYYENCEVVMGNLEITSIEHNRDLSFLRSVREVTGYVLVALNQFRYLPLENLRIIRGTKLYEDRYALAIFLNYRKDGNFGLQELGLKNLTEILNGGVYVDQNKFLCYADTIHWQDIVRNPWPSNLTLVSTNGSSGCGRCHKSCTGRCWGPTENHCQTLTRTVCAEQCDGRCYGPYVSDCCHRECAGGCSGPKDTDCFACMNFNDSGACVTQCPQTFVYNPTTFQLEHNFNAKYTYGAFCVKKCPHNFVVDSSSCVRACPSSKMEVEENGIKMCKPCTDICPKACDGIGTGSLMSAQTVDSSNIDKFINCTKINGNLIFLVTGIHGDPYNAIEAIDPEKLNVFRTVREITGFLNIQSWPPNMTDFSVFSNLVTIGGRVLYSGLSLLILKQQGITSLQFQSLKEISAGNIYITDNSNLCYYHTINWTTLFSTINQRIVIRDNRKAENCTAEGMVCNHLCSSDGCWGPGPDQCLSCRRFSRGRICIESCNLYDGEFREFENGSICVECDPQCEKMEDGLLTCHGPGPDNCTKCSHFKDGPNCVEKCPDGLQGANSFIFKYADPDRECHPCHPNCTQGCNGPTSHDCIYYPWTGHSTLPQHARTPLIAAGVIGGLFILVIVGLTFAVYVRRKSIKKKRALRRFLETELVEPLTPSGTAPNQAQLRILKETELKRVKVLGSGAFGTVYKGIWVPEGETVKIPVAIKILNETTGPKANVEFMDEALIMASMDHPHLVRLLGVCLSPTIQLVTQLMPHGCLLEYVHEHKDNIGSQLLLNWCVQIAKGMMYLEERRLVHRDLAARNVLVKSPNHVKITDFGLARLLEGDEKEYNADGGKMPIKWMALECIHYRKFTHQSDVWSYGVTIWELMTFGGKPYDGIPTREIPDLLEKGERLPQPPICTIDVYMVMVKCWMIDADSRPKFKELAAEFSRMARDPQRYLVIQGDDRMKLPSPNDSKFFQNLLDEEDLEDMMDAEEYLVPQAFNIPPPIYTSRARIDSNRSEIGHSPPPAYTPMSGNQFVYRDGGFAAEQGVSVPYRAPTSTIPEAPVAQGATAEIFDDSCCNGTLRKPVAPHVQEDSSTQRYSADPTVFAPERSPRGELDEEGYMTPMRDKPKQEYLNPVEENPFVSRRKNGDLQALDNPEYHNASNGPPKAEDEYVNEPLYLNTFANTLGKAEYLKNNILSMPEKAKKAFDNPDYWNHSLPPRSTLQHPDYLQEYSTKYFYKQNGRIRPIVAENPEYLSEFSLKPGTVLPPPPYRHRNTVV

In the case of `CC(C)(C)n1nc(Cc2cccc3ccccc23)c2c(N)ncnc21`, the residual activity – broadly, the signal under treatment as a percentage of the control signal – is 0% in assay [1]; 3% in assay [2]; -1% in assay [3]; 112% (inactive) in assay [4]; 12% in assay [5]; 3% in assay [6]. The residual activity in assay [7] was -3%; in assay [8], 51%; in [9], 8%; in [10], 122%.
